Source: PubChem BioAssay (Tox21)
Several values for one entry are separate records, joined by “and”; a condition that tells them apart may be missing. Equal values may be shown once. Inconclusive results are not listed. A call without a number means that no potency is given here. Some structures have more than one record in an assay (separate samples or runs), and their calls can disagree. Activity calls are given as the source filed them. Calls follow the shape of the dose curve; as a rule, active = well fitted cell-killing curve with a large enough effect in the repeat runs; inconclusive = weak or mixed curves, or effect the other way; inactive = no such curve, though single readings can be large or run the other way.
Potency is read from the fitted curve at half-maximal effect.

Test: qHTS assay for identifying genotoxic compounds that show differential cytotoxicity against isogenic chicken DT40 cell lines with known DNA damage response pathways - Rev3 mutant cell line (AID 743014); also: nearly all actives have a fitted effect of over 55% in size
Conditions: chicken DT40 Rev3-/- viability, CellTiter-Glo, 40 h; series mostly up to 68.4 µM
From the text: National Center for Advancing Translational Sciences [NCATS]
NIH Chemical Genomics Center [NCGC]
U.S. Environmental Protection Agency [EPA]
National Institutes of Environmental Health Sciences [NIEHS]
National Toxicology Program [NTP]
U.S. Food and Drug Administration [FDA]
DNA repair pathways play a critical role in cellular homeostasis by repairing DNA damage induced by endogenous processes and xenobiotics. Isogenic chicken DT40 cell lines deficient in different DNA repair pathways can be used to identify genotoxic compounds and aid in characterizing the nature of the DNA damage induced. Two DNA repair-deficient cell lines with disrupted genes, Rad54/Ku70 or Rev3, were used to screen the Tox21 10K compound library. Possible genotoxicity was based on the presence of a significant increase in cytotoxicity in one or more of the DNA repair-deficient cell lines compared to that observed in the parental DNA repair-proficient cell line. CellTiter Glo viability assay (Promega, Madison, WI) was used to measure cell viability in these cells after compound treatment. This assay includes the data from the Rev3 mutant cell line.
Tox21 Assay Protocol Summary:
300 DT40 mutant cells in 5 uL/well were dispensed into white, solid-bottom 1536-well plates using a Multidrop Combi (ThermoFisher Scientific, Waltham, MA) dispenser. After the assay plates were incubated at 37 C/5% CO2 for approximately 0.5 hour, 23 nL of compounds dissolved in DMSO, positive controls or DMSO only was transferred into the assay plate by a pintool work station (Kalypsys, San Diego, CA). The assay plates were incubated at 37 C/5% CO2 for 40 hours. After 5 uL per well of CellTiter-Glo reagent was added into each well of the assay plates, the plates were incubated for 30 min at room temperature and the luminescence intensity of the plates was measured using a ViewLux (PerkinElmer, Shelton, CT) plate reader.
For `COC(=O)C1=C(C)NC(C)=C(C(=O)OCCN(C)Cc2ccccc2)C1c1cccc([N+](=O)[O-])c1` (stereo not given), the Potency was 11.9 µM (active) and 21.6 µM (active).
With `Nc1ccc(S(=O)(=O)Nc2cnc3ccccc3n2)cc1` the Potency was “inactive”.
In the case of `OCCO`, the Potency was “inactive”.
For `Cc1cccc(C(=O)O)c1`, the Potency was “inactive”.
For `O=C(c1ccccc1)c1ccc(O)cc1O`, the Potency was “inactive”.
In the case of `CCOCCOCCO`, the Potency was “inactive”.
With `Cc1ncc[nH]1` the Potency was “inactive”.
For `O=CCc1ccccc1`, the Potency was “inactive”.
For `CN(C)c1nc(N(C)C)nc(N(C)C)n1`, the Potency was “inactive”.
For `CN(C)CCN(Cc1cccs1)c1ccccn1`, the Potency was “inactive”.
For `CCCCC(CC)COC(=O)c1ccc(N(C)C)cc1` (stereo not given), the Potency was “inactive and 54.5 µM (active)”.
For `CC(C)=CCC/C(C)=C\CO`, the Potency was “inactive and 61.1 µM (active)”.
For `CCCCOCCOCCOCCO`, the Potency was “inactive”.
With `CC(CCC(=O)O)(c1ccc(O)cc1)c1ccc(O)cc1` the Potency was “inactive”.
For `c1ccncc1`, the Potency was “inactive”.
In the case of `O=C(Nc1ccc([N+](=O)[O-])cc1Cl)c1cc(Cl)ccc1O`, the Potency was 473 nM (active) and 686 nM (active).
With `C=C(C)C(=O)OCCOC(=O)C(=C)C` the Potency was “inactive”.
With `COc1ccccc1/C=C/C=O` the Potency was 62.8 µM (active).
With `CC(C)OC=O` the Potency was 72.9 µM (active) and inactive.
In the case of `Cc1c(C(N)=O)cc([N+](=O)[O-])cc1[N+](=O)[O-]`, the Potency was “inactive”.
For `OC(CCl)CCl`, the Potency was “inactive”.
For `OC1CCCCCCCCCCC1`, the Potency was “inactive”.
For `Nc1ncn([C@@H]2O[C@H](CO)[C@@H](O)[C@H]2O)c(=O)n1`, the Potency was 1.88 µM (active) and 1.22 µM (active).
In the case of `C=C(C)C1CC=C(C)CC1` (stereo not given), the Potency was “inactive”.
In the case of `O=Cc1ccccc1O`, the Potency was “inactive”.
With `CC(=O)c1ccccn1` the Potency was “inactive”.
With `O=P(O)(O)O` the Potency was “inactive”.
With `CC(C)OC(=O)C(C)(C)Oc1ccc(C(=O)c2ccc(Cl)cc2)cc1` the Potency was 24.3 µM (active).
In the case of `CCC(C)CO` (stereo not given), the Potency was “inactive”.
In the case of `c1cc(N(CC2CO2)CC2CO2)ccc1OCC1CO1` (stereo not given), the Potency was 10.9 nM (active) and 12.2 nM (active).
For `C[Si](C)(C)O[Si](C)(C)C`, the Potency was “inactive”.
In the case of `S=C(NC1CCCCC1)NC1CCCCC1`, the Potency was “inactive and 61.1 µM (active)”.
For `CN1C(C(=O)Nc2ccccn2)=C(O)c2ccccc2S1(=O)=O`, the Potency was “inactive”.
In the case of `O=C(c1ccc(OCCN2CCCCC2)cc1)c1c(-c2ccc(O)cc2)sc2cc(O)ccc12`, the Potency was 1.06 µM (active) and 612 nM (active) and 686 nM (active).
In the case of `COC(=O)CCC(=O)OC`, the Potency was “inactive”.
For `CCCCC(CC)COCC1CO1` (stereo not given), the Potency was “inactive”.
With `C#C[C@]1(O)CC[C@H]2[C@@H]3CCc4cc(OC)ccc4[C@H]3CC[C@@]21C` the Potency was 5.96 µM (active) and 4.86 µM (active).
In the case of `CC(=O)O[C@]1(C(C)=O)CC[C@H]2[C@@H]3C=C(Cl)C4=CC(=O)[C@@H]5C[C@@H]5[C@]4(C)[C@H]3CC[C@@]21C`, the Potency was 21.1 µM (active) and 4.85 µM (active) and 15.4 µM (active).
With `CC1=CCC(C(C)(C)O)CC1` (stereo not given) the Potency was “inactive”.
In the case of `Cc1ccc(C(=O)c2cc(O)c(O)c([N+](=O)[O-])c2)cc1`, the Potency was “inactive and 68.6 µM (active)”.
